A word on the inhibition: it is how much of the control response was suppressed.

Each structure is given as a SMILES string. Unmarked numbers belong to inactive results. The rule behind the calls is not given here.

Pantothenate synthetase (Mycobacterium tuberculosis (strain ATCC 25618 / H37Rv)), sequence (P9WIL5 whole entry, looked up): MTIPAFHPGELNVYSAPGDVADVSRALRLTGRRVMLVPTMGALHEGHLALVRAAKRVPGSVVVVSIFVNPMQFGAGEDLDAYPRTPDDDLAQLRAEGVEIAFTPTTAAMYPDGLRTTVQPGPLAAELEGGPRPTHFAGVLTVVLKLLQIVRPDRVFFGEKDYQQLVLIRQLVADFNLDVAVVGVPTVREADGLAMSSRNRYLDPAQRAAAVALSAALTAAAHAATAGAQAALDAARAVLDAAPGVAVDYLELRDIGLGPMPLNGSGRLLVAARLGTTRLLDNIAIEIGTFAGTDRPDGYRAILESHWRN

The assay concerns the target Pantothenate synthetase (Mycobacterium tuberculosis (strain ATCC 25618 / H37Rv)) (UniProt P9WIL5). As to the kind of experiment: Recombinant Mtb pantothenate synthetase (PanC) inhibitors, coupled enzyme, confirmatory (AID 375).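 Note: 0% = full reaction with vehicle and 100% = no enzyme background.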 To be noted: coupled enzyme assay; at 10 µM, stronger effect = higher value.
Regarding `Cn1c(=O)oc2cc(S(=O)(=O)NCCC(=O)N3CCc4ccccc4C3)ccc21`, the inhibition is 0%.
As for `CCC1C(=O)n2nc(-c3ccccc3)cc2N=C1C` (stereo not given), the figure is 0%; as for `N#CCc1c(C#N)c(N)nc(N2CCN(S(=O)(=O)c3ccccc3)CC2)c1C#N`, 6%.
In the case of `CCN(CC)CCCN1C(=O)C(O)=C(C(C)=O)C1c1cccc(OC)c1` (stereo not given) it was 0%; in that of `C=CS(=O)(=O)c1ccc(Oc2ccc(S(=O)(=O)C=C)cc2)cc1`, 10%; in that of `O=C(OCCN1C(=O)c2ccccc2C1=O)c1ccc(S(=O)(=O)N2CCCCCC2)cc1`, 0%.
For the compound `COc1cc(NC(=O)c2cccs2)cc(OC)c1`, the inhibition is 0%.
Take `O=C(NCc1ccc2c(c1)OCO2)C1CCC(CNS(=O)(=O)c2ccccc2)CC1` (stereo not given): the inhibition was 0%.
For `O=C1CC(c2ccc(Cl)cc2)n2nc(N3C(=O)c4ccccc4C3=O)nc2N1` (stereo not given), the inhibition was 5%.
In the case of `COc1cccc(C2=NOC(C(=O)N3CCc4ccccc4C3)C2)c1` (stereo not given) it was 0%.
In the case of `O=C(OCCN=C1NS(=O)(=O)c2ccccc21)C1CC(=O)N(c2ccc(Cl)cc2)C1` (stereo not given) it was 0%; in that of `CSc1ccccc1NC(=O)C1CCCO1` (stereo not given), 7%; in that of `Cc1ccc2cc(CN(Cc3ccc(F)cc3)Cc3nnnn3C3CCCC3)c(=O)[nH]c2c1`, 6%.
In the case of `CCOC(=O)C1CCN(CC(=O)Nc2c(C(=O)OC)[nH]c3ccc(Cl)cc23)CC1` it was 5%; in that of `COc1ccc(CC(=O)Nc2c3c(nn2-c2cccc(Cl)c2)CS(=O)(=O)C3)cc1`, 0%.
For `CSc1nc(C)cc(Oc2ccc(=O)n(C)n2)n1`, the inhibition is 0%.
On to `O=C(CSc1nc(N2CCCCC2)nc(N2CCCCC2)n1)Nc1nccs1`, for which the inhibition is 0%.
In the case of `COc1ccc2cc(CN(CCO)C(=O)c3ccccc3F)c(=O)[nH]c2c1` it was 5%.
With `COCCCNC(=O)CCCn1c(=O)c2ccccc2n(CC(=O)Nc2c(C)cccc2C)c1=O`, the inhibition was 0%.
In the case of `Cc1cc(C)c2c(n1)nn1c(N3CCN(c4cccc(Cl)c4)CC3)cc(C)nc21` it was 5%; in that of `CCOc1ccccc1C(=O)NC(C)c1ccc2c(c1)OCO2` (stereo not given), 0%; in that of `CCN1C(=O)Cc2cc(S(=O)(=O)N3CCOCC3)ccc21`, 9%.
In the case of `CCOCCCNC(=O)C1CCCN(S(=O)(=O)CC)C1` (stereo not given) it was 0%; in that of `Cc1cc(C)c(C(=O)Nc2ccc(S(=O)(=O)Nc3onc(C)c3C)cc2)c(C)c1`, 8%.
In the case of `O=c1c2ccccc2nc(SCc2nnc(-c3ccccc3Br)o2)n1-c1ccccc1` it was 0%; in that of `O=C(C1CC1)N(Cc1ccco1)c1nc(-c2ccccc2)cs1`, 1%.
As to `CCOc1ccc(Cn2nnc(C(=O)Nc3ccc(OC)cc3OC)c2N)cc1`, the inhibition was 0%.
As for `CCOC(=O)N1CCN(C(=O)CN(C)S(=O)(=O)c2ccc(OC)c(OC)c2)CC1`, the figure is 0%; as for `CS(=O)(=O)N(CC(=O)N1CCc2ccccc2C1)c1ccc2c(c1)OCO2`, 0%.
In the case of `CC1(C)CC(=O)C(C=Nc2ccc3c(c2)OCO3)=C(O)C1` it was 7%; in that of `O=C(CCN1C(=O)COc2ccccc21)N1CCN(c2ccccn2)CC1`, 0%; in that of `Cc1cccc(N2CCN(C(=O)c3ccc(NS(=O)(=O)c4c(C)noc4C)cc3)CC2)c1C`, 0%.
In the case of `CCOc1ccc(C2C(C(=O)OC)=CN(CCOC)C=C2C(=O)OC)cc1` it was 4%; in that of `CCS(=O)(=O)N1CCCC(c2nc(-c3cccc(OC)c3)no2)C1` (stereo not given), 0%.
As for `CN=C(Nc1ccc2c(c1)OCO2)SC1CC(=O)N(c2ccccc2)C1=O` (stereo not given), the inhibition is 0%.
On to `CCCN(CCC)CCNC(=O)c1cc2c(=O)n(C)c3ccccc3c2n1C`, for which the inhibition is 0%.
Take `O=C(CCCn1c(=O)c2sccc2n(CC(=O)NCc2ccco2)c1=O)NCc1ccco1`: the inhibition was 0%.
Regarding `COc1ccc(/C=N/n2c(=O)[nH]c3c([nH]c4ccc(C)cc43)c2=O)cc1CN1CCOCC1`, the inhibition was 2%.
In the case of `CC12COC3(C(=O)Nc4ccc(Cl)cn4)CC1CCC32C` (stereo not given) it was 0%; in that of `Cc1c(C(=O)OC2CCCCC2)[nH]c2c1C(=O)CC(C)(C)C2`, 0%.

The record behind these values is PubChem BioAssay.
